# Hits are enriched below; roughly 2.4% of the tested compounds scored in any of these assays.
# Pol kappa inh: qHTS for Inhibitors of Polymerase Kappa | purified Pol kappa, fluorescent DNA synthesis assay, 10 min | actives 0.53% (n = 400,000) | DNA polymerase kappa (Homo sapiens), Q9UBT6 | Potency, µM (titrated, usually from 107 µM), hits mostly inhibitors
# Target sequence (Q9UBT6 whole entry, looked up): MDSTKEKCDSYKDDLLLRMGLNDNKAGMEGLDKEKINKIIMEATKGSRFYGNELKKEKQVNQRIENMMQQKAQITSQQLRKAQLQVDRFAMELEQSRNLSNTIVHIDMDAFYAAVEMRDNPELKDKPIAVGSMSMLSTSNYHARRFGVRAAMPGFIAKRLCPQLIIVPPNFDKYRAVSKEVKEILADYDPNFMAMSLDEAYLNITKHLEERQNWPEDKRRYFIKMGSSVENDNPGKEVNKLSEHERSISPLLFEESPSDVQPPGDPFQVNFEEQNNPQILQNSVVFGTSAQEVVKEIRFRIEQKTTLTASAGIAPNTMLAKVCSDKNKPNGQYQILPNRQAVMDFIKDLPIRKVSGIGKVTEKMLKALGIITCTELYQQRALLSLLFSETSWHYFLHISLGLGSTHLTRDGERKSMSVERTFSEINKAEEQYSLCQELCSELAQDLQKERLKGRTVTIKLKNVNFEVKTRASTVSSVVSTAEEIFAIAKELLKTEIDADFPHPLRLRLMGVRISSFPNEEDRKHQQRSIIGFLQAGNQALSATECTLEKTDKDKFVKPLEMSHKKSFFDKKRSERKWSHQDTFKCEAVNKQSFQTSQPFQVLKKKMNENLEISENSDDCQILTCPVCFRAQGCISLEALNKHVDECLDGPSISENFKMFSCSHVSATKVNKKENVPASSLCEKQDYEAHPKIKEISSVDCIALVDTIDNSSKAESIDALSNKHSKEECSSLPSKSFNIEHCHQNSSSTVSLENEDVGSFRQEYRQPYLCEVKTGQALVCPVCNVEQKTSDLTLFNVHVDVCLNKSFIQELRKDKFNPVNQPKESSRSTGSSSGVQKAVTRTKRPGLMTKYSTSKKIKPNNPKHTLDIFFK
#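 Pol kappa 10 nM + cpd, 15 min RT; start w/ substrate 50 nM final; fluorescence kinetic read, 0 and 10 min. Neg ctrl: buffer, no enzyme.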
# Pol beta inh: qHTS Assay for Inhibitors of DNA Polymerase Beta; actives 1.3% (n = 340,000); Pol beta primer extension/strand displacement, fluorescence kinetic; AID 485314, 2010; P06746; Potency, µM (top dose mostly 114 µM), usual class: inhibitors
#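 Kinetic readout of DNA synthesis with strand displacement by Pol beta. Compound and 10 nM enzyme sit 15 min at room temperature; 50 nM substrate starts the reaction, read immediately and at 10 min.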
# POLI inh: qHTS for Inhibitors of Polymerase Iota; Pol iota fluorescent replication assay, 10 min; Potency, µM (top dose mostly 115 µM), hits mostly inhibitors; actives 1% (n = 390,000)
#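 Fluorescent replication assay read twice, at 0 min and 10 min after adding 50 nM (final) substrate. Enzyme (10 nM) and compounds were first incubated 15 min at room temperature; enzyme-free buffer wells were negative controls.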
# WRN helicase inh: qHTS for Inhibitors of WRN Helicase | Bifunctional 3'-5' exonuclease/ATP-dependent helicase WRN (Homo sapiens), Q14191 | WRN helicase unwinding, fluorescent forked duplex, kinetic | Potency, µM (top dose mostly 114 µM), usual class: inhibitors | actives 0.46% (n = 360,000) | AID 651768, 2012; note: nearly all actives have a fitted effect of over 55% in size
#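 Kinetic red-fluorescence monitoring (525/598 nm) tracks WRN helicase activity after 100 nM fluorophore-quencher forked duplex and 2 mM ATP are added to 20 nM enzyme pretreated 15 min at room temperature with compound.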
# FEN1 inhibitor: qHTS Assay for the Inhibitors of Human Flap endonuclease 1 (FEN1) | actives 0.35% (n = 390,000) | P39748 | Recombinant FEN1 flap cleavage, fluorescence, 15 min | AID 588795, 2011 | Potency, µM (top dose mostly 114 µM), hits mostly inhibitors; note: nearly all actives have a fitted effect of over 65% in size
#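 Potency values derive from four-parameter Hill fits of normalized qHTS data. The reaction used 10 nM FEN1 preincubated 15 min at room temperature with compound, then 50 nM DNA substrate, read at 0 and 15 min.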
# POLH inh: qHTS for Inhibitors of Polymerase Eta. recombinant Pol eta, fluorescent DNA replication assay. actives 1.2% (n = 390,000). Potency, µM (doses to about 114 µM), most hits filed as inhibitors. AID 588591, 2011
#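 Pol eta (10 nM) was preincubated with compounds for 15 min at room temperature, after which fluorescent replication substrate (50 nM final) was added to start the reaction. Fluorescence was read kinetically at 0 and 10 min.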
# A number is an active result; i = inactive; ? = inconclusive; nt = no result given; [ ] = another dose, or the depositor's remark. Calls come from the whole dose curve; as a rule, active = well fitted curve in the direction sought with a large enough effect; inconclusive = small, poorly fitted or top-dose-only effect, or another doubt; inactive = no such curve, though single readings can be large; an effect the other way counts as inactive or inconclusive.
SMILES,Pol kappa inh,Pol beta inh,POLI inh,WRN helicase inh,FEN1 inhibitor,POLH inh
O=C(OC1CCOC1=O)c1ccccc1C(=O)c1ccc(Cl)c([N+](=O)[O-])c1 (centres undefined),i,nt,40µM,i,i,50µM
Cc1[nH]n(-c2ccc([N+](=O)[O-])cc2)c(=O)c1C=NCCc1ccc(S(N)(=O)=O)cc1,i,i,?,i,i,?
CCOc1cccc(CNc2ccc(O)cc2)c1OCc1ccc(Cl)cc1,i,i,11.2µM,?,i,50.1µM
C=C(C)C(=O)Nc1cccc(C2=NOC3(C2)C[C@@H](C(N)=O)N(C(=O)c2ccc(OC)cc2)C3)c1 (some centres undefined),14µM,2.8µM,7.1µM,?,?,2.8µM
O=C(COc1ccccc1)Nc1ccccc1F,i,i,i,i,i,i
O=C(Nc1ccc(F)cc1F)c1cc2ccc3cccnc3c2[nH]1,i,18µM,?,nt,i,i
CCOc1ccccc1COC(=O)c1cccc(-n2cnnn2)c1,i,i,i,i,i,i
CCOc1cc(C2CC(=O)NC3=C2C(=O)C(C(=O)OC)C(C)C3)cc(Br)c1O (centres undefined),i,i,i,i,i,i
Nc1ccc(C(=O)O)c(O)c1,i,i,i,i,i,i
COc1ccc(CCNC(=O)c2ccc(=O)[nH]c2)cc1OC,i,i,i,i,i,i
CCCn1nc([N+](=O)[O-])c(C(C#N)c2nc3ccccc3o2)c(Cl)c1=O (centres undefined),i,i,?,?,i,22.4µM
CCC(C)Sc1nc2c(c(=O)[nH]1)C(c1cccs1)C1=C(CCCC1=O)N2 (centres undefined),i,25µM,?,i,i,?
CCOc1ccc(/C=C2\SC(=S)N(N3C(=O)C4CC4C3=O)C2=O)cc1 (centres undefined),i,i,i,i,i,i
CCOC(=O)C1=C(COc2ccccc2)NC(=O)NC1c1cccc([N+](=O)[O-])c1 (centres undefined),i,i,39.8µM,i[11.6 µM],i,i
O=C(NCc1ccco1)C1c2ccccc2Oc2ccccc21,?,18µM,?,?,i,7.9µM
Cc1c2ccccc2nc2c(F)c(NCCO)c(F)c(F)c12,79µM,?,?,?,?,?
COc1cc2nc(CCc3nc4cc(OC)c(OC)cc4[nH]3)[nH]c2cc1OC,3.2µM,nt,2.5µM,nt,i,nt
Cc1nc2c(C)cccc2c2c1COC2,i,i,i,i,i,i
COc1ccc(NC(=O)c2cc(-c3ccc(OC)c(OC)c3)on2)cc1OC,i,i,i,i,i,i
Cc1ccc(C(=O)Nc2cccc(C(F)(F)F)c2)cc1NC(=O)c1nccn1C,i,39.8µM,?,i,i,i
O=C(C1CCCO1)N1CCN(C(=S)Nc2ccc(F)cc2)CC1 (centres undefined),i,i,i,i,i,i
N#Cc1c2c(c(-c3ccco3)[nH]c1=O)CCCC2,?,i,28.2µM,?,i,i
Cc1c(N2C(=O)CSC2c2ccc([N+](=O)[O-])cc2)c(=O)n(-c2ccccc2)n1C (centres undefined),i,i,i,i,i,i
CCOc1cc(CNCc2ccccc2)ccc1OCc1ccc(Cl)cc1,i,i,i,i,i,i
Cc1sc(NC(=O)Cc2ccc3c(c2)OCO3)nc1-c1ccc2c(c1)CCN2C(=O)c1cccc(F)c1,i,i,i,i,i,i
SMILES,Pol kappa inh,Pol beta inh,POLI inh,WRN helicase inh,FEN1 inhibitor,POLH inh
Cc1ccc(Cn2cccc2/C=C2/C(=N)N3C=CSC3=NC2=O)cc1,i,i,?,i,i,71µM
CC(C)c1ccc(/C=C2\C(=N)N3N=C(CC(=O)N4CCCCC4)SC3=NC2=O)cc1,?,i,20µM,i[11.6 µM],i,i
COc1ccc(C(C)C)cc1S(=O)(=O)N1CCC(C(=O)NCc2cccnc2)CC1,i,i,i,i,i,i
CCc1ccc(OCC(=O)Nc2ccc(-c3nc4ccccc4o3)c(O)c2)cc1,i,2.2µM,i,i,i,?
COc1ccc(-c2nc3cnc(N4CCNCC4)nc3n(C)c2=O)cc1,i,nt,nt,nt,nt,nt
CCCc1cc(=O)[nH]c(SCC(=O)Nc2c(C)cccc2C)n1,i,i,?,i,i,i

# Screening results (PubChem)
